This is an account of results in paper PMC4336329 (PLoS ONE, 2015).

Out of some 310,000 compounds screened, about 14,000 (4.5%) showed an effect of 50% or more. Effects have a minus sign here. For the sample, strong results were picked, then their nearest neighbours and some compounds at random.
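Note: peak tail current of the secondary pulse compared with the same well before compound.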

The target in this experiment is human ether-à-go-go-related gene (hERG) potassium channel (human, UniProt Q12809). The experiment is described as follows: primary screen, population patch clamp on CHO cells stably expressing hERG; higher = less effect of the substance.
human ether-à-go-go-related gene (hERG) potassium channel, sequence (Q12809 whole entry, looked up): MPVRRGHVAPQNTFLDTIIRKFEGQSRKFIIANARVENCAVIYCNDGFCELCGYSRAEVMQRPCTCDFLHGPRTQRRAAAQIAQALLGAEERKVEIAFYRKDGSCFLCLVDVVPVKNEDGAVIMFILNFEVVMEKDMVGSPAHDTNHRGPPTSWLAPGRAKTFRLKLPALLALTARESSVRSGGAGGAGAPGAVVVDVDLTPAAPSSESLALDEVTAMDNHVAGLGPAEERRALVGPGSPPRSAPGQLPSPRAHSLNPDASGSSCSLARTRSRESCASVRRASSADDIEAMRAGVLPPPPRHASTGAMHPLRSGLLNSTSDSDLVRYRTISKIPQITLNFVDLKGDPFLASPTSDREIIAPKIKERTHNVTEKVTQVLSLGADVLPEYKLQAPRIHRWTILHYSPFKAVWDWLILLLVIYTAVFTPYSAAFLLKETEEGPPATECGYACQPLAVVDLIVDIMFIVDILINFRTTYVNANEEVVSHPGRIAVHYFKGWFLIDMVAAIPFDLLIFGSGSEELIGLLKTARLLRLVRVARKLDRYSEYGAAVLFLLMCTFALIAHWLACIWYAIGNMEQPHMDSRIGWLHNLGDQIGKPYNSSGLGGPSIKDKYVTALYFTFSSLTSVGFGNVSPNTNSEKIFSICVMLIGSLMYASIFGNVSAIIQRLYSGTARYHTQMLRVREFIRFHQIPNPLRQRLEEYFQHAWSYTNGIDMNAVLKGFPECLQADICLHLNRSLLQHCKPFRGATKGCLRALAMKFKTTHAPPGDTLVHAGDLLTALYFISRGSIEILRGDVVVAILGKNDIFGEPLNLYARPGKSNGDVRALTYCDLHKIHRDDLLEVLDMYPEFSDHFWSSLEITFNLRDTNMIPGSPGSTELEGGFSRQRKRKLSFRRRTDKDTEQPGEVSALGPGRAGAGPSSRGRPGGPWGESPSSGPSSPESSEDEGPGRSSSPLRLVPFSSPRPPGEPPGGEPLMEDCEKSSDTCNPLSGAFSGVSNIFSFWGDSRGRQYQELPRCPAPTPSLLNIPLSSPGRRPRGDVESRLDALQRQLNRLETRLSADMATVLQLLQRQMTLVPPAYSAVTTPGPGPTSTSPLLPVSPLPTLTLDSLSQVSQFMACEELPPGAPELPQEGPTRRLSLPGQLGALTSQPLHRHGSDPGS
On to `COC(=O)c1ccccc1NC(=O)CCC(=O)N1CCSc2ccccc21`, for which the “hERG current change (%, negative = inhibition) at 10uM” value amounted to -12.1%.

Consider `Cc1[nH]c2ccccc2c1Cc1nnc(SCC(=O)NCc2ccco2)o1`, for which the “hERG current change (%, negative = inhibition) at 10uM” value is given as 4.19%.

Consider `CC(NC(=O)c1cc(-c2ccccc2)nc2ccccc12)C1CCCO1` (stereo not drawn), for which the “hERG current change (%, negative = inhibition) at 10uM” value was -11%.

For the compound `CSc1cccc(NC(=O)OC2CCCCCCCCCCC2)c1`, the “hERG current change (%, negative = inhibition) at 10uM” value is given as 7.83%.

`CCOC(=O)CCNC(C)C1COc2ccccc2O1.O=C(O)C(=O)O` (stereo not drawn): the “hERG current change (%, negative = inhibition) at 10uM” value was found to be 1.93%.

In the case of `CC1(C)Cc2nc(-c3ccccc3)nc(SCC(O)CO)c2CO1` (stereo not drawn), the “hERG current change (%, negative = inhibition) at 10uM” value is listed as -15.8%.

For `O=C(c1cnsn1)N1CCC(CO)(Cc2cccc(F)c2)CC1`, the “hERG current change (%, negative = inhibition) at 10uM” value is reported as 10.8%.

Consider `O=C(CN1CCN(Cc2ccccc2F)C1=O)NCCc1ccc(Cl)cc1`, for which the “hERG current change (%, negative = inhibition) at 10uM” value is recorded as -52.8%.

For `O=C(CCCCn1c(=O)[nH]c2ccccc2c1=O)NC1CCN(Cc2ccccc2)CC1`, the “hERG current change (%, negative = inhibition) at 10uM” value came out at -18.9%.

Take `CCNc1nc(NC(C)C)nc(Nn2cnnc2)n1`: the “hERG current change (%, negative = inhibition) at 10uM” value was found to be 9.05%.

As for `Cc1ccc([N+](=O)[O-])cc1NC(=O)CN1CCCCC1`, the “hERG current change (%, negative = inhibition) at 10uM” value is listed as -11.7%.

With `CCN1CCC(NC(=O)Nc2cc(Cl)ccc2OC)CC1`, the “hERG current change (%, negative = inhibition) at 10uM” value was found to be -2.83%.

On to `COc1ccc(OCC(=O)Nc2ccc(S(=O)(=O)N3CCCCC3)cc2)cc1`, for which the “hERG current change (%, negative = inhibition) at 10uM” value is reported as -20.2%.

In the case of `Cc1ccc(S(=O)(=O)/C(C#N)=C/c2c(N3CC(C)OC(C)C3)nc3c(C)cccn3c2=O)cc1` (stereo not drawn), the “hERG current change (%, negative = inhibition) at 10uM” value is recorded as -28.1%.

Regarding `COc1ccccc1/C=N\Nc1ccccc1[N+](=O)[O-]`, the “hERG current change (%, negative = inhibition) at 10uM” value is recorded as 21.7%.

As to `CCOC(=O)C1CCN(C(=O)C(C)Oc2ccc(Br)cc2)CC1` (stereo not drawn), the “hERG current change (%, negative = inhibition) at 10uM” value came to -16.1%.

As for `Clc1ncccc1-c1nnn(-c2ccccc2)n1`, the “hERG current change (%, negative = inhibition) at 10uM” value was 15.1%.

With `COCCCn1c(C(=O)N2CC(C)OC(C)C2)cc2c(=O)n3ccccc3nc21` (stereo not drawn), the “hERG current change (%, negative = inhibition) at 10uM” value was -9.36%.

With `CCC[C@@H]1CCCO[C@@](C(=O)NCc2ccccn2)(C(F)(F)F)C1`, the “hERG current change (%, negative = inhibition) at 10uM” value is -1.97%.

Take `CC(=O)c1ccc(S(=O)(=O)N2CCN(CC(=O)NC(=O)NC3CCCCC3)CC2)cc1`: the “hERG current change (%, negative = inhibition) at 10uM” value is -16.8%.

Turning to `CCc1ccc2c(CN3CCOCC3)cc(=O)oc2c1`, the “hERG current change (%, negative = inhibition) at 10uM” value is reported as -31.7%.

With `Cc1c(CCC(=O)NCCCn2ccnc2)c(=O)oc2c(C)c3occ(C(C)(C)C)c3cc12`, the “hERG current change (%, negative = inhibition) at 10uM” value is listed as -67%.

With `CCCc1ccc(C(C)NC(=S)NCc2ccc(F)cc2)cc1` (stereo not drawn), the “hERG current change (%, negative = inhibition) at 10uM” value is reported as 18.6%.

For the compound `Fc1ccc(-n2cc(CNCCc3ccccn3)c(-c3ccccc3Cl)n2)cc1`, the “hERG current change (%, negative = inhibition) at 10uM” value was -89.9%.

In the case of `COc1ccc(S(=O)(=O)N2CCOCC2)cc1NC(=O)CSc1nnc(C2CC2)n1C1CC1`, the “hERG current change (%, negative = inhibition) at 10uM” value is 2.57%.

As to `CCOc1ccc(/C=N/NC(=O)CN2CCCCC2)cc1OCC`, the “hERG current change (%, negative = inhibition) at 10uM” value worked out at 11%.

`CN(C)S(=O)(=O)c1ccc(Cl)c(NC(=O)CN2CCCC2)c1`: the “hERG current change (%, negative = inhibition) at 10uM” value is recorded as 11.5%.

Turning to `COc1ccc(C(=O)N2CCN(CCc3ccccn3)CC2)cc1.Cl`, the “hERG current change (%, negative = inhibition) at 10uM” value was -77.3%.

`COC(=O)c1ccc(NC(=O)CSc2nc(=O)cc(N)n2-c2ccccc2)cc1`: the “hERG current change (%, negative = inhibition) at 10uM” value is given as 12.8%.

Consider `COc1ccccc1NC(C)=[N+](C)CCNS(=O)(=O)c1ccc(Cl)cc1.[I-]`, for which the “hERG current change (%, negative = inhibition) at 10uM” value is given as -58.7%.

`COc1ccc(S(=O)(=O)N2CCOCC2)c(C)c1C`: the “hERG current change (%, negative = inhibition) at 10uM” value is 5.99%.

Regarding `COc1ccc(CCn2c(C)cc(C(=O)CSc3nnnn3C)c2C)cc1`, the “hERG current change (%, negative = inhibition) at 10uM” value is 0.08%.

`O=C(COc1coc(CN2CCN(c3ccccc3)CC2)cc1=O)Nc1ccccc1F`: the “hERG current change (%, negative = inhibition) at 10uM” value is -3.41%.

For `Cc1cccc(NC(=O)CN2CCN(C(=O)c3cnn(Cc4ccccc4)c3)CC2)c1C`, the “hERG current change (%, negative = inhibition) at 10uM” value is -87.2%.

On to `COc1ccc(C(c2nnnn2Cc2cccs2)N2CCN(c3ccccc3F)CC2)cc1OC.Cl` (stereo not drawn), for which the “hERG current change (%, negative = inhibition) at 10uM” value is recorded as -39.6%.

Regarding `CSc1cccc(NC(=O)c2ccccn2)c1`, the “hERG current change (%, negative = inhibition) at 10uM” value came to 7.57%.

For `CC(C)c1csc2nc3n(c(=O)c12)CCCCC3`, the “hERG current change (%, negative = inhibition) at 10uM” value stood at -10.7%.

For `COc1ccc(NS(=O)(=O)c2ccc(N3CCOCC3)c(NC(=O)c3ccc(OC)cc3)c2)cc1`, the “hERG current change (%, negative = inhibition) at 10uM” value was -1.38%.

For the compound `Cc1cc(NC(=O)C2CCCN(S(=O)(=O)c3c(C)noc3C)C2)no1` (stereo not drawn), the “hERG current change (%, negative = inhibition) at 10uM” value is given as -0.534%.

As to `CCn1c(NCc2ccc(N(C)C)cc2)nc2ccccc21`, the “hERG current change (%, negative = inhibition) at 10uM” value is -41.2%.

`CCCCN(CC)CCCNC(=O)C1c2ccccc2C(=O)N(C)C1c1cn(C)c2ccccc12` (stereo not drawn): the “hERG current change (%, negative = inhibition) at 10uM” value was -72.7%.

Consider `O=C(COC(=O)CC1CC2CCC1C2)NC(=O)NCc1ccco1` (stereo not drawn), for which the “hERG current change (%, negative = inhibition) at 10uM” value is reported as -4.89%.
